Rows were chosen to be rich in hits. Some 2.8% of all compounds tested hit in one or more screens of this group.
Pol kappa inh-1: inhibitors of human DNA polymerase kappa; Q9UBT6; purified Pol kappa, fluorescent DNA synthesis assay, 10 min; Potency, µM (top dose mostly 107 µM), for the others: top-dose activity, negative = inhibition, hits mostly inhibitors; 0.53% of 400,000 active; further: potency means the concentration at half of the fitted maximal effect; on the % scale 0 is the no-effect control and ±100 the full control effect
Target sequence (Q9UBT6 whole entry, looked up): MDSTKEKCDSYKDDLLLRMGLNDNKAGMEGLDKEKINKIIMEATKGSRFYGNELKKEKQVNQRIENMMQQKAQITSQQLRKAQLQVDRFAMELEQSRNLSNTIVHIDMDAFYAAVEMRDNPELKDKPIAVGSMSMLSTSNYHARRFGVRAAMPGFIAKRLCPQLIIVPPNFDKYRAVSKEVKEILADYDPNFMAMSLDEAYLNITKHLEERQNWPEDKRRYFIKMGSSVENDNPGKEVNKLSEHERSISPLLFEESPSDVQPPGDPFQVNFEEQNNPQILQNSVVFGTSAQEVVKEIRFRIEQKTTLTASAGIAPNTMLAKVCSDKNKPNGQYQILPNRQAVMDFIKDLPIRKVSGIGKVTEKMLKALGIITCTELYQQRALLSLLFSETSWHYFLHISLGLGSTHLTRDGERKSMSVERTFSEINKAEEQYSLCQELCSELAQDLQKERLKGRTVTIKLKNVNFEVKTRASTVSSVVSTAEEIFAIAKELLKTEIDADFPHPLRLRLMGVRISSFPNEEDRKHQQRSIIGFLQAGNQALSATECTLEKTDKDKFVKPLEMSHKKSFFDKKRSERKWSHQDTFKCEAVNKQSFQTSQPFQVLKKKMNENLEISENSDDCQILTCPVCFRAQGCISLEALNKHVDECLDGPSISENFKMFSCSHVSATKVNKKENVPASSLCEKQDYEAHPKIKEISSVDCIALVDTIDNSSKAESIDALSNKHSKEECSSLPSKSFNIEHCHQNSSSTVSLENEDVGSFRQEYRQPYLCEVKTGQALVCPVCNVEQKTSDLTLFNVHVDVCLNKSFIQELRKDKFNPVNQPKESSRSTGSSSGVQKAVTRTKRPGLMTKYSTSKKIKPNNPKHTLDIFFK
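Readout: fluorescence, taken kinetically at 0 and 10 min. Conditions: 10 nM Pol kappa, 15 min RT compound preincubation, 50 nM substrate final. Controls: enzyme-free buffer wells.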
Pol beta inh: inhibitors of human DNA polymerase beta; 1.3% of 340,000 active; Pol beta primer extension/strand displacement, fluorescence kinetic; AID 485314; P06746; Potency, µM (titrated, usually from 114 µM), for the others: at the top dose activity change, negative = inhibition, hits mostly inhibitors; further: potency means the concentration at half of the fitted maximal effect; on the % scale 0 is the no-effect control and ±100 the full control effect
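Pol beta (10 nM) was preincubated with compound for 15 min at room temperature. The reaction was then started with 50 nM substrate and read immediately and after a further 10 min at room temperature.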
Pol eta inh-1: DNA polymerase eta (human) inhibition. recombinant Pol eta, fluorescent DNA replication assay. Potency, µM (series often up to 114 µM), for the others: at the highest dose activity change, negative = inhibition, usual class: inhibitors. 1.2% of 390,000 active. AID 588591; further: potency means the concentration at half of the fitted maximal effect; on the % scale 0 is the no-effect control and ±100 the full control effect
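Pol eta at 10 nM preincubated with compounds 15 min at room temperature; reaction started with fluorescent substrate (50 nM final) and read kinetically at 0 and 10 min.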
WRN helicase inh: blocks human WRN helicase; Q14191; WRN helicase unwinding, fluorescent forked duplex, kinetic; Potency, µM (doses to about 114 µM), inactives show top-dose activity change, negative = inhibition, hits mostly inhibitors; 0.46% of 360,000 active; further: potency means the concentration at half of the fitted maximal effect; on the % scale 0 is the no-effect control and ±100 the full control effect; nearly all actives have a fitted effect of over 55% in size
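Primary qHTS, 1536-well format. 20 nM WRN + compound, 15 min RT; start with 100 nM forked fluorophore/quencher duplex, 2 mM ATP (final); kinetic read ex 525/em 598 nm.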
Pol iota inh: DNA polymerase iota (human) inhibition; Q9UNA4; Pol iota fluorescent replication assay, 10 min; Potency, µM (series often up to 115 µM), without a hit: top-dose activity, negative = inhibition, usual class: inhibitors; 1% of 390,000 active; further: potency means the concentration at half of the fitted maximal effect
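Fluorescent replication assay read twice, at 0 min and 10 min after adding 50 nM (final) substrate. Enzyme (10 nM) and compounds were first incubated 15 min at room temperature; enzyme-free buffer wells were negative controls.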
PI5P4Ka inh: inhibitors of human PI5P4K alpha. 1.2% of 330,000 active. max response, %. PI5P4Kalpha enzyme, ADP-Glo luminescence, 60 min; active compounds read low. P48426; active means max response of -50% or lower; inconclusive means between -30% and -50%; inactive means -30% or higher; further: value at the top dose of about 77 µM; on the % scale 0 is the no-effect control and ±100 the full control effect
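PI5P4Kalpha ADP-Glo assay; 5 microM ATP final; 60 min RT reaction; HEPES pH 7.4/EGTA/CHAPS, 5% DMSO; controls lacking substrate or enzyme; luminescent end-point.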
Pol iota confirm: Confirm cherry-picked inhibitors of human polymerase iota | 77% of 1,500 active | shares compounds with Pol kappa inh-1 | Pol iota primer extension, TAMRA/BHQ fluorescence | Potency, µM, most hits filed as inhibitors; further: potency means the concentration at half of the fitted maximal effect
GALK confirm: confirmation of human galactokinase (GALK) inhibitors; shares compounds with Pol eta inh-1; purified GALK, Kinase-Glo ATP depletion luminescence; Potency, µM (doses to about 115 µM), inactives show at the top dose activity, negative = inhibition, most hits filed as inhibitors; 70% of 150 active
Redox cycling: counter-screen for GALK inhibitors: redox cycling H2O2 generation | AID 2035 | Phenol red-HRP H2O2 redox cycling, absorbance 600 nm | Potency, µM (highest dose often 115 µM), without a hit: top-dose activity change, negative = H2O2 signal, usual class: inhibitors | shares compounds with Pol eta inh-1 | 40% of 150 active
HEK293 viability: reduces HEK-293 cell viability in GALK counter-screen. Potency, µM (titrated, usually from 46.1 µM), inactives show top-dose activity change, negative = cytotoxicity, hits mostly inhibitors. HEK-293 viability, ATP luminescence (CellTiter-Glo), 24/48 h. 10% of 170 active. shares compounds with Pol eta inh-1; further: potency means the concentration at half of the fitted maximal effect; on the % scale 0 is the no-effect control and ±100 the full control effect
Pol kappa inh-2: Pol kappa (human) inhibition, cherry-pick confirmation. shares compounds with Pol eta inh-1. purified Pol-kappa, fluorescent strand-displacement substrate. Potency, µM, usual class: inhibitors. 76% of 920 active; further: potency means the concentration at half of the fitted maximal effect
Pol eta inh-2: confirmation of human DNA polymerase eta inhibitors. shares compounds with Pol eta inh-1. Pol eta primer extension, TAMRA/BHQ fluorescence, 10 min. Potency, µM, usual class: inhibitors. 64% of 2,600 active. AID 720502; further: potency means the concentration at half of the fitted maximal effect
Starred values were filed as active, the others as inactive; [ ] = another dose, or the depositor's remark. Unless noted, the call rests on the fitted dose curve; in most records, active means well fitted curve in the direction sought with a large enough effect; inconclusive means small, poorly fitted or top-dose-only effect, or another doubt; inactive means no such curve, though single readings can be large; an effect the other way counts as inactive or inconclusive.

For CCc1ccc(S(=O)(=O)/N=C2\C=C(Nc3ccc(C(=O)O)cc3)C(=O)c3ccccc32)cc1 the results were Pol kappa inh-1 -8%, Pol beta inh -30%, Pol eta inh-1 28µM*, WRN helicase inh -18%[11.6 µM], Pol iota inh 11µM*, PI5P4Ka inh -9, Pol iota confirm 19*, GALK confirm inconclusive, Redox cycling 12µM*, HEK293 viability 11µM*, Pol kappa inh-2 inconclusive and Pol eta inh-2 21*.
For O=C(Nc1ccc2oc(-c3ccccc3)nc2c1)c1ccc2c(c1)OCCO2 the results were Pol kappa inh-1 -16%, Pol beta inh 35%, Pol eta inh-1 -14%, WRN helicase inh -7% and Pol iota inh -8%.
For CCn1nc(-c2ccccc2C)nc2c(=O)n(C)c(=O)nc1-2 the results were Pol kappa inh-1 2%, Pol iota inh -90%, Pol iota confirm 1.2* and Pol eta inh-2 3.8*.
Screening Cc1cccc(CNc2ncnc3ccc(-c4ccoc4)cc23)c1 returned Pol kappa inh-1 4%, Pol eta inh-1 -11%, Pol iota inh -10%, GALK confirm inconclusive, Redox cycling -4% and HEK293 viability 3%.
For CCOc1ccccc1NC(=O)CN1C(=O)COc2ccc(S(=O)(=O)Nc3ccccc3)cc21 the results were Pol kappa inh-1 -2%, Pol beta inh 7%, Pol eta inh-1 -4% and Pol iota inh inconclusive.
Screening O=C(COC(=O)c1cccs1)NCc1ccco1 returned Pol kappa inh-1 inconclusive, Pol beta inh 20µM*, Pol eta inh-1 14µM*, WRN helicase inh inconclusive, Pol iota inh 20µM*, PI5P4Ka inh inconclusive, Pol iota confirm 75* and Pol eta inh-2 85*.
Screening CCc1ccc(S(=O)(=O)/N=C2\C=C(Nc3cccc(C(=O)O)c3)C(=O)c3ccccc32)cc1 returned Pol kappa inh-1 -24%, Pol beta inh inconclusive, Pol eta inh-1 22µM*, WRN helicase inh inconclusive, Pol iota inh 1.1µM*, PI5P4Ka inh -27, Pol iota confirm 75* and Pol eta inh-2 60*.
COc1ccc(C(=O)ON=C(C)c2nccs2)cc1 was read as WRN helicase inh -2% and PI5P4Ka inh inconclusive.
`Cc1ccc(Cn2c(C)c(C(=O)NCc3ccc4c(c3)OCO4)sc2=O)cc1` gave WRN helicase inh 3%[57.1 µM] and PI5P4Ka inh -1.
`COc1cc(OC)c(OC)cc1/C=C1\Oc2cc(OCC(=O)N3Cc4ccccc4C[C@H]3C(=O)O)ccc2C1=O` gave Pol kappa inh-1 79µM*, Pol beta inh inconclusive, Pol eta inh-1 22µM*, WRN helicase inh inconclusive, Pol iota inh inconclusive, PI5P4Ka inh 2, Pol iota confirm 27* and Pol eta inh-2 21*.
For COc1cc(OC)c(/C=C/c2ccc3ccccc3[n+]2C)c(OC)c1 the results were Pol kappa inh-1 -33% and Pol iota inh inconclusive.
`S=C1NCN(Cc2ccco2)CN1` gave Pol kappa inh-1 -7%, Pol beta inh 16%, Pol eta inh-1 -5%, WRN helicase inh -3%, Pol iota inh -14%[58.9 µM] and PI5P4Ka inh 3.
Screening COc1cc(-c2noc(C)c2/C=C/c2ccc(C(=O)O)cc2)cc(OC)c1OC returned Pol kappa inh-1 71µM*, Pol beta inh 14µM*, Pol eta inh-1 13µM*, WRN helicase inh inconclusive, Pol iota inh inconclusive, PI5P4Ka inh -3, Pol iota confirm 42* and Pol eta inh-2 27*.
`COc1ccc(-c2nn(-c3ccccc3)cc2/C=C2/SC(=S)N(CCC(=O)O)C2=O)c(C)c1` gave Pol kappa inh-1 inconclusive, Pol beta inh 32µM*, Pol eta inh-1 32µM*, WRN helicase inh -21%, Pol iota inh inconclusive, PI5P4Ka inh -8, Pol iota confirm 75* and Pol eta inh-2 inconclusive.
Cc1ccc(S(=O)(=O)Oc2ccc(/C=C3\C(=N)N4N=C(S(C)(=O)=O)SC4=NC3=O)cc2)cc1 was read as Pol kappa inh-1 -26%, Pol beta inh inconclusive, Pol eta inh-1 20µM*, WRN helicase inh inconclusive, Pol iota inh 16µM*, PI5P4Ka inh -57*, Pol iota confirm inconclusive and Pol eta inh-2 76*.
`O=C(CSc1nc(-c2ccccc2)nc2c1CCCC2)c1ccc(F)cc1` gave Pol kappa inh-1 11%, Pol beta inh 15%, Pol eta inh-1 -12% and Pol iota inh 35%.
For Cc1ccc(NC(=O)CN2C(=O)N/C(=C\c3cccn3-c3ccc(C(=O)NC#N)cc3)C2=O)cc1 the results were Pol iota confirm 38* and Pol eta inh-2 43*.

Screening results deposited in PubChem BioAssay by National Center for Advancing Translational Sciences (NCATS).
